Laboratory results from PubChem BioAssay AID904 (National Center for Advancing Translational Sciences (NCATS), 2007).
In all, about 55,000 compounds went through this assay and about 530 (0.96%) were called active. Inconclusive results (about 7%) are left out. Calls come from the whole dose curve; as a rule, active = well fitted cell-killing curve with a large enough effect; inconclusive = small, poorly fitted or top-dose-only effect; inactive = no such curve, though single readings can be large or run the other way. Only a selection was taken, and actives are over-represented in it overall.

Test: qHTS Screen for Compounds that Selectively Target Cancer Cells with p53 Mutations: Cytotoxicity of p53 Null Cells at the Nonpermissive Temperature; note: nearly all actives have a fitted effect of over 50% in size;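 for activity, negative = cell killing: 0% = DMSO only and -100% = full killing by 100 µM tamoxifen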
Conditions: H1299 p53-null (neo) cells, 39C, ATPlite viability, 24 h; series mostly up to 46.1 µM; activity, negative = cell killing: at the top concentration
Description: NIH Chemical Genomics Center [NCGC] NIH Molecular Libraries Screening Centers Network [MLSCN] MLSCN Grant: 1 X01 MH079844-01 Assay Submitter (PI): Dr. SUN, YI, University of Michigan NCGC Assay Overview: Synthetic Lethal Screen for Compounds to Kill Cancer Cells with p53 Mutation. Tumor suppressor gene p53 serves as a major cellular barrier against tumorigenesis. […] The goal of this screening is to identify small molecule probes that selectively kill cancer cells with mutations in p53. This screening was carried out using two lines of H1299 lung cancer cells. The H1299-p53 A138V line express a temperature sensitive p53 mutant (p53ts) in which the mutant p53 protein (A138V) is in the mutant confirmation when grown at 39C (the nonpermissive temperature) and in the wild type conformation when grown at 32C (the permissive temperature). A H1299-neo line (p53 null) grown at both 39C and 32C were used as counter-screens to filter out false positive associated with temperature shifting. The small molecular compounds that selectively target mutant p53-containing cancer cells were selected as candidate probes for further study. A cytotoxicity assay based on the measurement of ATP contents in cells was used in this screen. Concentration-responses of all the compounds in the library collection were determined in qHTS using the cell lines and temperature conditions as above.
NCGC Assay Protocol Summary: Both the H1299-p53A138V and H1299-neo cell lines were provided by Dr.Yi Sun, a PI at the University Michigan. The cells were maintained and cultured at 37C. The resuspended frozen cells were used to plate the cells in the 1536-well assay plates at a density of 600 cells per well in 5 ul medium. The assay plates with the cells were incubated at 37C for 16 to 30 hours before the experiments. The library compounds in DMSO solution were added to the cells in assay plates and incubated 24 hours at 39C (for mutant p53 conformation) or 32C (for normal p53 conformation as control). An ATP_lite assay kit (PerkinElmer) was used to determine the cell viability. Tomaxifen (100uM) was used as the positive control for cell killing. Data were normalized to the controls for basal activity (DMSO only) and 100% killing (100uM tamoxifen). AC50 values were determined from concentration-response data modeled with the standard Hill equation. P53 assay protocol: 1. Reagent; 5 uL H1299-p53A138V or H1299-neo cell cells/well 2. Time; overnight; 37C incubation 3. Compounds; 23 nL; 5.9 nM to 46 uM 4. Controls; 23 nL; Tamoxifen 100 uM 5. Time; 24 hr; 39C incubation 6. Reagent; 3 uL; ATP_Lite reagent 7. Time; 20 min; Room Temperature 8. Detection; Luminescence; Viewlux plate reader Keywords: p53, synthetic lethal, cancer, cell viability, cytotoxicity, H1299 cell line, luminescence, MLSMR, MLSCN, NIH Roadmap, qHTS, NCGC
Potency is the fitted concentration of half-maximal effect.

Structure (SMILES)	activity, negative = cell killing	Potency
CCCCOc1ccc(Cn2c(=O)oc3ccc(C)cc32)cc1OC	-20.1% (inactive)	
O=C(Cn1ncc2c3ccccc3n(Cc3ccccc3)c2c1=O)NC1CCCCCC1	-12.2% (inactive)	
Cc1ccc(-c2nn3c(=O)cc(CN4CCN(S(=O)(=O)c5ccc(Cl)cc5)CC4)nc3s2)cc1	-26.2% (inactive)	
COc1ccccc1Nc1cc(C(=O)NCCCN(C)C2CCCCC2)c2ccccc2n1		12.6 µM (active)
CCn1c2ccccc2c2nnc(N3CCN(c4cc(C)ccc4C)CC3)nc21	23.4% (inactive)	
Cc1cccc(NC(=S)Nc2ccc3cn[nH]c3c2)c1	13% (inactive)	
Nc1nnc(SCC(=O)Nc2ccc3nc(SCC(=O)Nc4ccccc4)sc3c2)s1	-13.2% (inactive)	
CC(C)(C)c1ccc(C(=O)NCc2nnc(SCC(=O)N3CCCc4ccccc43)n2-c2ccccc2)cc1	-3.75% (inactive)	
Cc1nn2c(=O)cc(COC(=O)c3cccc(NC(=O)COc4ccccc4Cl)c3)nc2s1		6.31 µM (active)
CCCCOC(=O)/C(C#N)=C/c1ccc(-c2cccc(C(F)(F)F)c2)o1	20.7% (inactive)	
Cc1ccccc1-c1nc2scc(CCNC(=O)C(=O)Nc3ccc(F)cc3F)n2n1	-1.2% (inactive)	
O=C(/C=C/c1cn(CC(O)CN2CCc3ccccc32)c2ccccc12)c1ccc(Br)cc1 (stereo unspecified)	-12.6% (inactive)	
Cc1cc(C)cc(NC(=O)CSc2nc(=O)n(CCN3CCOCC3)c3c2CCC3)c1	13.2% (inactive)	
CCOC(=O)c1nc(Nc2ccc(C(=O)OC)cc2)c2ccccc2n1	2.12% (inactive)	
CCc1nn(CCCC(=O)NCc2ccc(C)cc2)c(=O)c2cc3occc3n12	-21.6% (inactive)	
Cc1cc(C)cc(OC(C)C(=O)Nc2nc3c(s2)CCCC3)c1 (stereo unspecified)	7.6% (inactive)	
Cc1c(C(=O)NCCCc2ccccc2)cccc1[N+](=O)[O-]	-7.93% [at 1.84 µM] (inactive)	
CCOCN(C(=O)Cn1c(C(C)O)nc2ccccc21)c1c(C)cccc1CC (stereo unspecified)	21.6% (inactive)	
O=C(NC1CCCCC1)c1ccc(Cn2c(SCc3ccccc3)nc3cccnc32)cc1	-16.3% (inactive)	
CCOc1ccc(NC(=O)Cn2cc(C(=O)c3ccc(C)cc3)c(=O)c3cc4c(cc32)OCCO4)cc1	2.66% (inactive)	
Cc1ccc(-c2cc(N)on2)cc1	9.86% [at 1.84 µM] (inactive)	
COc1ccc(C2(CNC(=O)C(c3ccccc3)c3ccccc3)CCOCC2)cc1OC	-10.5% (inactive)	
Cc1ccc(NC(=O)c2sc3nc(N)c(C#N)cc3c2N)cc1	9.07% [at 1.84 µM] (inactive)	
COc1ccc(C(=O)Nc2onc3c2CCCC3)cc1		7.94 µM (active)

Structure (SMILES)	activity, negative = cell killing	Potency
Cn1c(=O)c(=O)n(C)c2cc(NC(=O)c3ccccc3Br)ccc21	-25.1% (inactive)	
COc1ccc(-c2c3c(=O)n(C)c(=O)n(C)c3c3c(C)nc4ccccc4n23)cc1	-10.8% (inactive)	
Cc1ccc(CNC(=O)CCc2c(C)nc3c(c(C)nn3-c3ccccc3)c2C)cc1	-14.7% (inactive)	
Cc1ccccc1CNC(=O)C(=O)NCC(c1cccs1)S(=O)(=O)c1cccs1 (stereo unspecified)	35.3% (inactive)	
COc1cccc2c1cc1c(=O)n(CC(=O)N3CCN(c4cccc(Cl)c4)CC3)nc(C)n12	-8.53% (inactive)	
O=C(COC(=O)c1cc2c(s1)CCCC2)NCc1ccccc1Cl	-13.8% (inactive)	
COc1ccc(NC(=O)CC2C(=O)OCC3CCCCN32)cc1Cl (stereo unspecified)	14% [at 1.84 µM] (inactive)	
N#Cc1c(-c2ccc(F)cc2)cc(C2CC2)nc1SCC(=O)c1cccs1	-5.05% [at 1.84 µM] (inactive)	
CCOc1ccc(-c2nonc2NC(=O)c2oc3ccc(CC)cc3c2C)cc1	-18.4% (inactive)	
Cc1ccc(Cl)cc1N1CCN(C(=O)CN2C(=O)COc3ccc(S(=O)(=O)N4CCOCC4)cc32)CC1	-21.1% (inactive)	
Cc1noc(COc2ccccc2OCc2onc(C)c2Cl)c1Cl	4.54% (inactive)	
CCOc1ccc(C(=O)/C=C/c2cn(CC(O)CN3CCCCCC3)c3ccccc23)cc1 (stereo unspecified)		12.6 µM (active)
CCOc1ccc(N(Cc2ccccc2)C(=O)c2nc(S(C)(=O)=O)ncc2Cl)cc1		10 µM (active)
CCCCN1CC(c2nc3ccccc3n2CCCCOc2ccc(C)cc2C)CC1=O (stereo unspecified)	15.7% (inactive)	
Cc1cc(C)c(/C=C/c2onc(C)c2S(=O)(=O)N2CCC(C(=O)Nc3ccc(Cl)cc3C)CC2)c(C)c1	-11.9% (inactive)	
C=CCn1c(SCC(N)=O)nnc1-c1cc2c(s1)CCC(CC)C2 (stereo unspecified)	-6.46% (inactive)	
c1ccc(-c2noc(-c3cccs3)n2)nc1		14.1 µM (active)
Cc1ccn2c(Nc3ccc4c(c3)OCCO4)c(-c3ccc(C)s3)nc2c1		10 µM (active)
O=C(CSc1nc2c(c(=O)[nH]1)CN(Cc1ccc(F)cc1)CC2)Nc1ccccc1Cl	-2.2% (inactive)	
COc1ccc(OCCn2cc(C(=O)C3CCCCC3)c3ccccc32)cc1	-24.1% (inactive)	
O=C(CNS(=O)(=O)c1cccs1)N1CCN(c2ccccc2Cl)CC1	-5.35% (inactive)	
CCN1C(=O)c2ccccc2Sc2ccc(NC(=O)Cc3ccc(OC)cc3)cc21	-3.19% (inactive)	
COc1cc(C(=O)N2CCN(c3ccc(Nc4ccc(C)cc4)nn3)CC2)cc(OC)c1OC	21.3% (inactive)	
Cc1cccc(-n2c(=O)c3c(c4cc(C)ccc4n3C)n(CC(=O)Nc3ccccc3Cl)c2=O)c1	-3.24% (inactive)	

Structure (SMILES)	activity, negative = cell killing	Potency
CC1CCc2noc(NC(=O)c3ccc([N+](=O)[O-])cc3)c2C1 (stereo unspecified)	5.3% (inactive)	
Cc1ccc(NC(=O)CN2C(=O)CC(C)Sc3ccccc32)c(C)c1 (stereo unspecified)	-6.72% (inactive)	
CCc1ccccc1NC(=O)Cn1c(=O)n(-c2cccc(C)c2)c(=O)c2c1c1cc(OC)ccc1n2C	17.9% (inactive)	
Cc1ccc(N(CC(=O)NCC(C)c2ccccc2)S(=O)(=O)N(C)C)cc1 (stereo unspecified)	9.74% (inactive)	
COc1cccc(N2CCN(S(=O)(=O)c3cc(Br)cc4c3N(C(=O)C3CC3)CC4)CC2)c1	-22.6% (inactive)	
COc1ccc(-c2cc(C(=O)Nc3sc4c(c3C(N)=O)CCCC4)no2)cc1	-15.4% (inactive)	
Cc1c(NC(=O)Cc2ccccc2)cccc1-c1nc2cccnc2s1	3.6% (inactive)	
CN(C(=O)c1c(Cl)cnn1C)C12CC3CC(CC(C3)C1)C2	17.1% [at 1.84 µM] (inactive)	
CCOC(=O)CSC1=Nc2ccccc2C2=NC(CCC(=O)NCc3ccc(F)cc3)C(=O)N12 (stereo unspecified)	-3.67% (inactive)	
CCC(C(=O)Nc1cccc(-c2nc3cccnc3s2)c1C)c1ccccc1 (stereo unspecified)	6.12% (inactive)	
Cc1ccccc1CNC(=O)CSc1nnc(C)c2c(C)n(-c3ccccc3)nc12	30.6% (inactive)	
COc1ccc(OC)c(-c2nc(C(N)=O)c3c(n2)n(-c2ccc4c(c2)OCO4)c(=O)n3C)c1	-6.52% (inactive)	
COc1ccc(-c2csc(NC(=O)COC(=O)Cc3ccc(Cl)cc3Cl)n2)cc1	9.52% (inactive)	
Cc1cc(C)cc(-n2c(SCC(=O)NCC3CCCO3)nc3c([nH]c4ccccc43)c2=O)c1 (stereo unspecified)	3.52% (inactive)	
COc1cc(Cl)c(C)cc1NC(=O)COC(=O)c1cc(SC)ccc1Cl	6.7% (inactive)	
O=c1n(Cc2cccc(C(F)(F)F)c2)c2ccccc2c2nc(-c3ccccc3)nn12	2.19% (inactive)	
CCOc1ccc(N(Cc2ccccc2)C(=O)c2nc(SCC)ncc2Cl)cc1	35.2% (inactive)	
CCc1nnc(SCc2nc(-c3cccc(C)c3)oc2C)c2cc3sc(C)cc3n12	-17.9% (inactive)	
Cc1cc(C)cc(C(=O)N2CCN=C2SCc2ccc([N+](=O)[O-])cc2)c1	-7.93% (inactive)	
CCc1ccc(CNC(=O)C2CCN(c3nn4cc(-c5ccc(F)cc5)nc4s3)CC2)cc1	-5.73% (inactive)	
CC(C)S(=O)(=O)c1oc(-c2ccc(F)cc2)nc1S(=O)(=O)c1ccc(F)cc1		12.6 µM (active)
Fc1ccc(Nc2nc(SCc3ccccc3Cl)nc3ccccc23)cc1	-16.2% (inactive)	
CC(C)(C)NC(=O)CSc1nc(-c2ccc(F)cc2)cc(C(F)(F)F)n1	20.5% (inactive)	
CCc1ccc(C2CC(=O)c3c([nH]c(C(=O)OCc4ccc(C)cc4)c3C)C2)cc1 (stereo unspecified)	15.3% (inactive)	

Structure (SMILES)	activity, negative = cell killing	Potency
Cc1ccc(Nc2c(-c3ccc(C)cc3)nc3cnccn23)cc1	44.7% (inactive)	
Cc1ccc(C)c(N2CCN(CCCNC(=O)Nc3ccc(Cl)cc3)CC2)c1		5.01 µM (active)
CCOc1ccc(CNC(=O)C2CCN(c3nnc(-n4cccc4CNc4ccc(C)cc4)s3)CC2)cc1OC	-31.7% (inactive)	
COc1cccc(CNC(=O)C(=O)NCC(c2cccs2)S(=O)(=O)c2ccccc2)c1 (stereo unspecified)	-16.5% (inactive)	
COc1ccc(CCNC(=O)/C(C#N)=C2\N=C(NC(=O)c3cccs3)c3ccccc32)cc1	-0.547% (inactive)	
O=C(Nc1cc(C(F)(F)F)ccc1Cl)C(=O)N1CCCCC1	-3.07% [at 1.84 µM] (inactive)	
COc1cccc(Nc2nc3ccccc3c3nncn23)c1	-29.5% (inactive)	
CC1=CC(=C(C#N)c2nc3ccccc3s2)C=C(C)N1c1ccc(F)cc1F	34.3% (inactive)	
O=C(O)c1ccc(CSc2nc3cccnc3n2Cc2cccc(F)c2)cc1	-10.2% (inactive)	
Cc1ccc(Cl)cc1NC(=O)CSc1nccn1C	28.3% (inactive)	
C/C(CC(=O)Nc1ccc(Cl)cc1)=N\NC(=O)C(=O)NCCO	-7.37% (inactive)	
CCC(C)NC(=O)Cn1c(=O)n(-c2ccc(Cl)cc2)c(=O)c2c3c(sc21)CCCC3 (stereo unspecified)	13.8% (inactive)	
O=S(=O)(NN=C1CCCCCCC1)c1ccc(Br)cc1	-8.87% (inactive)	
COc1ccc(NC(=O)c2cc3cc(C)ccc3n2C)cc1	-7.99% (inactive)	
Cc1ccc(C)c(Cn2c(CCCNC(=O)C3CCCCC3)nc3ccccc32)c1	9.17% (inactive)	
Cc1cccc2nc(-c3ccc(Cl)s3)c(Nc3ccc4c(c3)OCCO4)n12	-3.18% (inactive)	
Cc1ccc(S(=O)(=O)c2cn(Cc3ccccc3)c3cc(N4CCCC4)c(F)cc3c2=O)c(C)c1	-14.3% (inactive)	
COC(=O)c1nc2ccccc2s1	6.87% (inactive)	
Cc1cc2n(n1)C(c1cc(C(C)(C)C)c(O)cc1O)Nc1ccccc1-2 (stereo unspecified)	-1.76% (inactive)	
Cc1ccc(-c2nnc(Nc3cccc(Br)c3)c3ccccc23)cc1S(=O)(=O)NCC1CCCO1 (stereo unspecified)	13.7% (inactive)	
Oc1c(C(c2ccc(F)cc2)N2CCN(Cc3ccccc3)CC2)sc2nc(-c3ccco3)nn12 (stereo unspecified)	8.44% (inactive)	
COc1ccc(NC(=O)CN2C(=O)C(c3ccccc3)=NC23CCCCCC3)cc1OC	23.8% (inactive)	
COc1ccc(CCN2C(=O)C3CC=C(C)CC3C2=O)cc1OC (stereo unspecified)	9.02% (inactive)	
COc1ccc(-c2nn(CC(=O)Nc3ccccc3F)c3c2cnc2ccc(F)cc23)cc1	-18% (inactive)	
